From PubChem
TEAD-YAP block – TEAD-YAP interaction inhibition; HEK-TIYL cells, TEAD-Gal4/YAP UAS-luciferase luminescence; inhibition, % at 9.12 µM; 640,000 compounds, 1.4% hits; in the data active = inhibition above about 32%
FBW7 act – activators of human E3 ligase FBW7; AlphaScreen FBW7–phospho-cyclin E peptide binding, activator screen; normalized activity (activation), % at 26.1 µM; 650,000 compounds, 0.13% hits; AID 1259310; in the data active = normalized activity above about 1.9%;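 also: purified mutant Fbw7 with reduced substrate affinity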
GPR151 ag – activators of human GPR151 | 650,000 compounds, 1% hits | activation, % at 11.2 µM | Q8TDV0 | AID 1508602 | PathHunter beta-arrestin GPR151 cells, luminescence; in the data active = activation above about 4.9%
MITF inh – blocks human microphthalmia-associated transcription factor; inhibition, % at 2.6 µM; AlphaScreen MITF homodimerization, bead proximity signal; 650,000 compounds, 0.91% hits; in the data active = inhibition above about 50%
GPR151 confirm – confirmation of human GPR151 activators | shares compounds with GPR151 ag | GPR151 PathHunter beta-arrestin cells, luminescence, 90 min; % of EA-reagent control over plate median | activation, % at 11.2 µM | 6,700 tested, under 10 active;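 active = mean percent activation across replicates above the confirmation screen cutoff of 4.91%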
GPR119 ag – counter-screen for GPR151 activators: effect on human GPR119 | shares compounds with GPR151 ag | GPR119 PathHunter beta-arrestin cells, luminescence, 90 min; 0 = compound-well median, 100 = enzyme-acceptor control | activation, % at 11.2 µM | 6,700 compounds, 0.3% hits;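 active = mean percent activation in the counterscreen above 29.09%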;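 also: counterscreen on off-target GPR119 to flag nonselective hits from the GPR151 activator screen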
Hits are given with their value; n = inactive; x = no result shown; ! = not confirmed by another sample. Shown are actives, neighbours in structure and some others; about 3.5% of the full set was active somewhere.

SMILES | TEAD-YAP block | FBW7 act | GPR151 ag | MITF inh | GPR151 confirm | GPR119 ag
COc1cc(-c2cccnc2)cc2c1OCCN(S(=O)(=O)c1cccc(F)c1)C2 | n | n | n | n | x | x
CCOC(=O)c1ccc(OCC2c3cc(OC)c(OC)cc3CCN2C(=O)c2ccc(OCC)c(OCC)c2)cc1 (stereo unspecified) | n | n | n | n | x | x
Clc1ccc(SCCCCn2cncn2)cc1 | n | n | 9.2 | n | n | n
CS(=O)(=O)Oc1ccc(Cl)cc1/C=C1/N=C(c2cccs2)OC1=O | n | n | 5.3 | n | n | n
CCc1cc2c(SCC(=O)Nc3sccc3C(N)=O)ncnc2s1 | n | n | 7.0 | n | n | n
CC(C)C(C)NC(=O)CSc1nnc(COc2ccccc2Cl)o1 (stereo unspecified) | n | n | 7.7 | n | n | n
O=C(CN1C(=O)C2(SCC(=O)N2c2ccc(F)c(F)c2)c2ccccc21)NCCc1ccccc1 (stereo unspecified) | n | n | 5.4 | n | n | n
CCC(C)NC(=O)CN1CCN(c2ccccc2F)C1=O (stereo unspecified) | n | n | n | n | x | x
Cc1cccc(C)c1N(CC(=O)NCC(C)C)S(C)(=O)=O | n | n | n | n | x | x
CSCCC(=O)NCC1Cc2cc(-c3ccccc3C(C)=O)ccc2O1 (stereo unspecified) | n | n | n | n | x | x
Cc1ccc(CC(=O)Nc2nc(-c3ccc4c(c3)OCCO4)cs2)c(C)c1 | n | n | n | n | x | x
COc1cc(NC(=O)CSc2ccc(C(=O)O)cn2)cc(OC)c1 | n | n | n | n | x | x
CCC(CC)C(=O)Oc1coc(CSc2nnc(NC(=O)C3CC3)s2)cc1=O | n | n | n | n | x | x
O=C(c1ccco1)N1C2CCC1CC(c1ccc(F)cc1)C2 (stereo unspecified) | n | n | 8.6 | n | n | n
Cc1cc(NC(=O)c2ccccc2NS(C)(=O)=O)ccc1Br | n | n | n | n | x | x
Cc1sc2ncnc(SCc3cc([N+](=O)[O-])cc4c3OCOC4)c2c1C | n | n | n | n | x | x
C/C(=C\c1ccccc1)C(=O)NCCc1ccccc1 | n | n | 15 | n | n | n
Cc1ccc2onc(CC(=O)Nc3ncccc3C)c2c1 | n | n | n | n | x | x
COc1ccccc1CN1CCN(S(=O)(=O)c2ccccc2[N+](=O)[O-])CC1 | n | n | n | n | x | x
COc1ccc2c(c1)C(C)=CC(C)(C)N2C(=O)CNCc1ccccc1 | n | n | n | n | x | x
Fc1ccc(CNc2nccn3c(-c4cccc5cccnc45)cnc23)cc1 | n | n | n | n | x | x
CCOc1ccccc1/C=C1\Oc2c(ccc(O)c2CN2CCN(CCO)CC2)C1=O | n | n | 6.8 | n | n | n
Cc1cccc(C2C3=C(CC(C)(C)CC3=O)Nc3c2c(=O)n(C)c(=O)n3C)c1 (stereo unspecified) | n | n | n | n | x | x
CSCCC(NC(=O)c1ccc(Cl)c([N+](=O)[O-])c1)C(=O)O (stereo unspecified) | n | n | 5.3 | n | n | n
CCOc1ccc(N2CC(C(=O)OC)CC2=O)cc1 (stereo unspecified) | n | n | 6.4 | n | n | n
SMILES | TEAD-YAP block | FBW7 act | GPR151 ag | MITF inh | GPR151 confirm | GPR119 ag
COc1ccc(CCN2CCC(NCc3cccc(N(C)C)c3)CC2)cc1 | n | n | 5.5! | n | n | n
O=C(Oc1cc(OC(=O)c2ccccc2F)c2ccccc2c1)c1ccccc1F | n | n | n | n | x | x
O=S1(=O)c2cccc3cccc(c23)N1Cc1cccc(Br)c1 | n | n | n | n | x | x
CCC(CC)C(=O)Nc1c2c(nn1-c1ccc(OC)cc1)CS(=O)(=O)C2 | n | n | 7.4 | n | n | n
Nc1ccc(-c2ccc(N)cc2C(F)(F)F)c(C(F)(F)F)c1 | n | n | 5.6 | n | n | n
CC(=O)c1ccc(Cc2cnc(N)s2)cc1 | n | n | 8.9 | n | n | n
CCCCC[C@@H](O)/C=C/[C@H]1[C@H](O)CC(=O)[C@@H]1CCCCCCC(=O)O | x | x | 7.2 | n | n | n
c1ccc(Cn2cc(-c3ccc(Nc4nccc(-c5cncc(N6CCOCC6)c5)n4)cc3)cn2)cc1 | n | n | 6.8 | n | n | n
O=C(On1c(-c2ccc(F)cc2)nc2ccccc2c1=O)c1ccc(Cl)cc1 | n | n | 5.1 | n | n | n
COc1ccc(-n2c(=S)[nH]c3cc(C(=O)NCCc4ccc(OC)c(OC)c4)ccc3c2=O)c(OC)c1 | n | n | n | n | x | x
Clc1cc(Br)ccc1OCCCn1ccnc1 | n | n | n | n | x | x
